Only some compounds are listed: those with a hit (about 27% of all), similar ones and a draw of the others.
CYP2C19 activ = cytochrome P450 2C19 (human) activation | P33261 | AID 1025 | recombinant CYP2C19, luciferin-H EGE luminescence; hits give high values; 0 = fully inhibited enzyme, 1 = untreated enzyme | activation factor at 5 µM | 96,000 tested, under 10 active;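 active = activation factor of at least 2 at 5 µM in the primary screen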;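 also: 0 = wells with 2.5 mM tranylcypromine and 1 = vehicle-only wells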
CYP2C9 activ = increases human cytochrome P450 2C9 activity | recombinant CYP2C9, luciferin-H conversion, luminescence; hits give high values; factor 1 = untreated enzyme, 0 = blocked | activation factor at 5 µM | 96,000 tested, 1.4% active | AID 1024;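 active = activation factor of 2 or more for CYP2C9 at a 5 µM dose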;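 also: 0 = sulfaphenazole-blocked wells and 1 = vehicle-only wells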
Cav3 T inh = blocks human Cav3.2 T-type calcium channel | O95180 | Cav3.2-expressing cells, Fluo-4 calcium fluorescence FDSS; hits give low values | B-score at 10 µM | 100,000 tested, 4% active;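 active = single-dose well whose peak fluorescence ratio is a statistical outlier from its plate by either plate-standardised score or position-corrected B-score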
CYP2C19 inhib = blocks human cytochrome P450 2C19; inhibition, % at 5 µM; CYP2C19 Supersomes, luciferin-H EGE luminescence, 30 min; 96,000 tested, 21% active;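 active = CYP2C19 inhibition above a set limit at 5 µM in the primary screen, cut at about 50% in these data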;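 also: plate controls were negative control wells for no effect and 2.5 mM tranylcypromine positive control for full effect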
CYP2C9 inhib = human CYP2C9 inhibition; 96,000 tested, 20% active; CYP2C9 Supersomes, luciferin-H conversion, luminescence; inhibition, % at 5 µM; AID 777;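 active = blocking of liver enzyme CYP2C9 beyond about 50% at 5 µM, limit read from the data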
The depositor's hits bear a star.

Results for Cc1ccc(S(=O)(=O)NCc2ccncc2)cc1 ?
CYP2C19 activ: 0; CYP2C9 activ: 0.8; Cav3 T inh: 1.3; CYP2C19 inhib: 97*; CYP2C9 inhib: 24

What do the screens show for `O=S(=O)(Nc1nc2ccccc2[nH]1)c1ccc(Cl)cc1`?
CYP2C19 activ: 0.4; CYP2C9 activ: 0.9; Cav3 T inh: -0.93; CYP2C19 inhib: 58*; CYP2C9 inhib: 6

Results for O=C(Nc1ccc2c(c1)OCCO2)c1ccc(Cl)c(S(=O)(=O)N2CCOCC2)c1 ?
CYP2C19 activ: 0.4; CYP2C9 activ: 0.6; Cav3 T inh: -0.024; CYP2C19 inhib: 63*; CYP2C9 inhib: 41

Results for CS(=O)(=O)N(CC(N)=O)Cc1ccc(Cl)cc1 ?
CYP2C19 activ: 1; CYP2C9 activ: 1.1; Cav3 T inh: -0.033; CYP2C19 inhib: -3; CYP2C9 inhib: -8

How did CCOc1ccc(NC(=O)CCn2c(=O)[nH]c3ccsc3c2=O)cc1 do in these assays?
CYP2C19 activ: 0.8; CYP2C9 activ: 0.4; Cav3 T inh: 0.17; CYP2C19 inhib: 16; CYP2C9 inhib: 57*

How did Cc1cc(=O)oc2cc(OCC(=O)OCc3nnc(-c4ccccc4)o3)ccc12 do in these assays?
CYP2C19 activ: 0.9; CYP2C9 activ: 1.5; Cav3 T inh: 0.4; CYP2C19 inhib: 5; CYP2C9 inhib: -46

How did CN(c1ccccc1)C(c1ccc(F)cc1)c1nnnn1C1CCCC1 (stereo unspecified) do in these assays?
CYP2C19 activ: 0.1; CYP2C9 activ: 0.2; Cav3 T inh: -7.5*; CYP2C19 inhib: 90*; CYP2C9 inhib: 82*

Results for COC(=O)c1ccc(C)c(NC(=O)Cc2coc3cc(OC)ccc23)c1 ?
CYP2C19 activ: 0; CYP2C9 activ: 0; Cav3 T inh: -0.077; CYP2C19 inhib: 95*; CYP2C9 inhib: 98*

How did CCOC(=O)c1c(C)n(CC(O)c2ccccc2)c2ccc(O)cc12 (stereo unspecified) do in these assays?
CYP2C19 activ: 0.4; CYP2C9 activ: 0.4; Cav3 T inh: -0.91; CYP2C19 inhib: 64*; CYP2C9 inhib: 60*

How did Cc1ccc(NC(=O)CCN2CCN(C/C=C/c3ccccc3)CC2)cc1C do in these assays?
CYP2C19 activ: 1; CYP2C9 activ: 2.2*; CYP2C19 inhib: 2; CYP2C9 inhib: -119

How did Cn1c(=O)c2[nH]c(N3CCOCC3)nc2n(-c2ccccc2)c1=O do in these assays?
CYP2C19 activ: 1; CYP2C9 activ: 1; Cav3 T inh: 0.22; CYP2C19 inhib: 2; CYP2C9 inhib: 0

Results for COc1ccc(C2NCCO2)cc1OC (stereo unspecified) ?
CYP2C19 activ: 1; CYP2C9 activ: 1; Cav3 T inh: 0.52; CYP2C19 inhib: 2; CYP2C9 inhib: 0

How did CCC(Sc1nnnn1-c1ccccc1)C(=O)Nc1nc2ccccc2s1 (stereo unspecified) do in these assays?
Cav3 T inh: -6.7*

Results for COc1ccc(NCc2ccc3c(c2)OCO3)cc1Cl ?
CYP2C19 activ: 0; CYP2C9 activ: 0.1; Cav3 T inh: -3.2; CYP2C19 inhib: 98*; CYP2C9 inhib: 86*

What do the screens show for `COC(=O)C1=C(C(=O)OC)SC2(S1)C(C(=O)OC)=C(C(=O)OC)SC1=C2c2cc(C)cc(C)c2NC1(C)C`?
CYP2C19 activ: 0.3; CYP2C9 activ: 0.2; Cav3 T inh: 0.041; CYP2C19 inhib: 67*; CYP2C9 inhib: 79*

How did C/C=C/C=C/[C@H]1Cc2cc(O)cc(O)c2O1 do in these assays?
Cav3 T inh: 0.1

What do the screens show for `Cc1ccc(C23OC(=O)C(C)(C)C2OC(=O)C3(C)C)cc1` (stereo unspecified)?
CYP2C19 activ: 0.7; CYP2C9 activ: 0.8; Cav3 T inh: 1.4; CYP2C19 inhib: 32; CYP2C9 inhib: 20

Results for Cc1sc2nc(SCc3nc(-c4cccs4)no3)n(-c3ccccc3)c(=O)c2c1C ?
CYP2C19 activ: 0.8; CYP2C9 activ: 0.3; Cav3 T inh: -3.5; CYP2C19 inhib: 20; CYP2C9 inhib: 66*

What do the screens show for `O=C(CSc1nc2ccccc2s1)NC1CCS(=O)(=O)C1` (stereo unspecified)?
CYP2C19 activ: 0.7; CYP2C9 activ: 1.3; Cav3 T inh: 0.78; CYP2C19 inhib: 28; CYP2C9 inhib: -33

Screens deposited in PubChem BioAssay by several laboratories.
